Test results: PubChem BioAssay AID1259421 (Broad Institute, 2018)
“And” between values parts separate entries of the source, which are not always exact repeats. Equal values may be shown once. In all, about 6,400 compounds went through this assay and about 610 (9.5%) were called active. Cut-off read from the data, not from the text of the source: active = activity change below about -70%; inconclusive = no clear call, values can overlap the other calls; inactive = above that. The full list was thinned out, with actives kept by preference. Some structures have more than one record in an assay (separate samples or runs), and their calls can disagree. Where a SMILES comes first, the peptide text is derived from it.

Assay: Toxoplasma gondii ME49Luc growth in HeLa cells, luciferase, no IFN-y, primary screen (AID 1259421)
Conditions: T. gondii ME49Luc in HeLa, 72 h, stronger effect = lower value, concentration not given here

SMILES | activity change, negative = inhibition
Clc1ccc(C23CNCC2C3)cc1Cl (stereo unspecified) | 6.45% (inactive)
CC1(C)CC[C@]2(C(=O)O)CC[C@]3(C)[C@H](C(=O)C=C4[C@@]5(C)C=C(C#N)C(=O)C(C)(C)[C@@H]5CC[C@]43C)[C@@H]2C1 | -98.8% (active)
c1ccc(CCCN2CCN(CCOC(c3ccccc3)c3ccccc3)CC2)cc1 | -51.1% (inactive) and -1.58% (inactive)
C[C@]1(O)CC[C@H]2[C@@H]3CCC4=CC(=O)CC[C@]4(C)[C@@]3(F)[C@@H](O)C[C@@]21C | 2.26% (inactive)
CCC[C@@H]1CC2=CC(=O)CC[C@]2(C)[C@H]2CC[C@@]3(C)[C@@H](CC[C@@]3(O)CCC(=O)O)[C@H]12 | 17.5% (inactive)
CC(C)[C@]1(O)[C@@H](OC(=O)c2ccc[nH]2)[C@@]2(O)[C@@]3(C)C[C@]4(O)O[C@@]5([C@H](O)[C@@H](C)CC[C@]35O)[C@@]2(O)C41C | 7.71% (inactive)
CCCCCCN1CCN(c2cccc(Cl)c2)CC1 | 9.58% (inactive)
COc1ccc(/C=C/C(=O)CC(=O)/C=C/c2ccc(OC)c(OC)c2)cc1OC | 2.29% (inactive)
C1CN2CCC1CC2 | 14.5% (inactive)
C[C@]12CCC3[C@@H](CC[C@@H]4C[C@H](O)CC[C@]34C)[C@@H]1CCC2=O (stereo partly specified) | 8.25% (inactive)
NC(=O)CS(=O)C(c1ccccc1)c1ccccc1 (stereo unspecified) | -1.56% (inactive)
O=C(CCCN1CCC2(CC1)C(=O)N(Cc1cccc(F)c1)CN2c1ccccc1)c1ccc(F)cc1 | 10% (inactive) and -81.6% (active)
CC(C)CC(NC(=O)C(Cc1ccccc1)NC(=O)CNC(=O)[C@H](C)NC(=O)C(N)Cc1ccc(O)cc1)C(=O)N[C@H](CCCN=C(N)N)C(=O)O (stereo partly specified) | 10.6% (inactive)
C[C@]12CCC(=O)C=C1CCC1C2CC[C@@]2(C)C1CC[C@H]2O (stereo partly specified) | 2.85% (inactive)
NC(=O)CN1C[C@H](O)CC1=O | -40.7% (inactive)
CC(=O)[O][Hg][c]1ccccc1 | -50.7% (inactive)
C[C@]12CC[C@@H](O)C[C@@H]1CC[C@@H]1[C@@H]2CC[C@]2(C)C(=O)CC[C@@H]12 | 9.11% (inactive)
CNC(=O)Oc1ccccc1OC(C)C | 12.8% (inactive)
N#CC(C#N)=NNc1cccc(Cl)c1 | 9.63% (inactive)
CC[C@H]1CN2CCC1C[C@@H]2[C@H](O)c1ccnc2ccc(OC)cc12 (stereo partly specified) | 19.4% (inactive)
C[Se]C[C@H](N)C(=O)O | 10.4% (inactive)
CCC(=O)O[C@H]1CCC2C3CCC4=CC(=O)CC[C@]4(C)C3CC[C@@]21C (stereo partly specified) | -76.8% (active) and -88.9% (active)
CC(C)C1(NC(=O)C2CC3c4cccc5[nH]cc(c45)CC3N(C)C2)OC2(O)C3CCCN3C(=O)C(Cc3ccccc3)N2C1=O (stereo unspecified) | -21.5% (inactive)

SMILES | activity change, negative = inhibition
C#C[C@]1(O)CC[C@H]2[C@@H]3CCC4=CC(=O)CCC4=C3C=C[C@@]21CC | -82.3% (active)
C=C(C)CN1CC[C@]23c4c5ccc(O)c4O[C@H]2c2[nH]c4ccccc4c2C[C@@]3(O)C1C5 | 3.03% (inactive) and 27.5% (inactive)
C[C@]12CCC(=O)C=C1CCC1C2CC[C@@]2(C)C1CC[C@@H]2O (stereo partly specified) | -78.3% (active) and -86.2% (active)
NC(=O)C[S@@](=O)C(c1ccccc1)c1ccccc1 | 3.02% (inactive)
COC(=O)CN1CN(c2ccccc2)C2(CCN(Cc3cccc4ccccc34)CC2)C1=O | -6.13% (inactive)
CC(C)(O)C(=O)Nc1ccc([N+](=O)[O-])c(C(F)(F)F)c1 | 5.88% (inactive)
c1cc(Cc2cnc[nH]2)ccn1 | 4.56% (inactive)
CC(=O)OC[C@]12CCC(C)=C[C@H]1O[C@@H]1[C@H](O)[C@@H](OC(C)=O)[C@@]2(C)[C@@]12CO2 | -82.7% (active)
O=C1CC[C@@]2(O)[C@H]3Cc4ccc(O)c5c4C2(CCN3CC2CC2)[C@H]1O5 | -9.85% (inactive)
C/C(=C\c1csc(C)n1)[C@H]1C[C@@H]2O[C@]2(C)CCC[C@H](C)[C@H](O)[C@@H](C)C(=O)C(C)(C)[C@@H](O)CC(=O)O1 | -66.8% (inactive)
C/C1=C/C[C@@H](/C(C)=C/c2csc(C)n2)OC(=O)C[C@H](O)C(C)(C)C(=O)[C@H](C)[C@@H](O)[C@@H](C)CCC1 | -85.9% (active)
C[C@H](N)Cc1ccccc1 | 4.68% (inactive)
Cc1ccc2c(c1)C1(CCN(CCc3nc(-c4ccccc4)oc3C)CC1)OC(=O)N2 | 0.534% (inactive) and -16.6% (inactive)
CN1C(=O)C(O)N=C(c2ccccc2)c2cc(Cl)ccc21 (stereo unspecified) | 18.5% (inactive)
COC1C(O)CC(OC2C(O)CC(OC3C(O)CC(OC4CCC5(C)C(CCC6[C@@H]5CC(O)C5(C)C(C7=CC(=O)OC7)CCC65O)C4)OC3C)OC2C)OC1C (stereo partly specified) | -82.4% (active)
N[C@@H](Cc1ccc(O)cc1)C(=O)NCC(=O)NCC(=O)O (H-Tyr-Gly-Gly-OH) | -5.06% (inactive)
CC1CC(C)C(=O)C(C(O)CC2CC(=O)NC(=O)C2)C1 (stereo unspecified) | -83.8% (active)
C[C@]12CCC3c4ccc(OC(=O)N(CCCl)CCCl)cc4CCC3C1CC[C@@H]2O (stereo partly specified) | -52.4% (inactive)
CC(C)[C@@]1(NC(=O)[C@@H]2CC3c4cccc5[nH]cc(c45)C[C@H]3N(C)C2)O[C@@]2(O)[C@@H]3CCCN3C(=O)[C@H](Cc3ccccc3)N2C1=O (stereo partly specified) | -13.7% (inactive)
CN(C)CCNc1nc2cc(O)ccc2c2c1C(=O)c1ccccc1-2 | -85.6% (active)
C[C@H](Cc1ccc(OCC(=O)O)cc1)NC[C@H](O)c1cccc(Cl)c1 | 4.02% (inactive) and 20.9% (inactive)
O=C(Nc1ccncc1)C(=O)c1cn(Cc2ccc(Cl)cc2)c2ccccc12 | -75.2% (active)
Oc1c(I)cc(I)cc1I | 3.61% (inactive)
